Compound activity as filed in PubChem BioAssay.
An excerpt weighted towards active compounds, which were near 2.7% of everything screened.
A549 tox-1 = Nrf2 qHTS screen for inhibitors: counterscreen for cytotoxicity. A549 ARE-Fluc cells, CellTiter-Fluor viability, 18-24 h. Potency, µM (doses to about 46 µM), without a hit: at the top dose activity change, negative = cytotoxicity, most hits filed as inhibitors. actives 0.16% (n = 390,000). AID 504648, 2011; further: potency means the concentration at half of the fitted maximal effect; on the % scale 0 is the no-effect control and ±100 the full control effect
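A549 ARE_Fluc cells in 5% FBS OPTI-MEM were exposed to compounds in concentration-response for 18-24 h at 37 deg C. Viability was read by CellTiter-Fluor fluorescence (Ex 405/Em 525) after 30 min, before the luciferase read.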
12-LOX inh = Primary qHTS assay for inhibitors of human arachidonate 12S-lipoxygenase (ALOX12): Round 2; Polyunsaturated fatty acid lipoxygenase ALOX12 (Homo sapiens), P18054; purified 12hLO, xylenol orange hydroperoxide absorbance; Potency, µM (series often up to 108 µM), for the others: at the top dose activity change, negative = inhibition, actives largely listed as inhibitors; actives 1.1% (n = 580,000); AID 1671190, 2021; further: potency means the concentration at half of the fitted maximal effect; on the % scale 0 is the no-effect control and ±100 the full control effect
Target sequence (P18054 whole entry, looked up): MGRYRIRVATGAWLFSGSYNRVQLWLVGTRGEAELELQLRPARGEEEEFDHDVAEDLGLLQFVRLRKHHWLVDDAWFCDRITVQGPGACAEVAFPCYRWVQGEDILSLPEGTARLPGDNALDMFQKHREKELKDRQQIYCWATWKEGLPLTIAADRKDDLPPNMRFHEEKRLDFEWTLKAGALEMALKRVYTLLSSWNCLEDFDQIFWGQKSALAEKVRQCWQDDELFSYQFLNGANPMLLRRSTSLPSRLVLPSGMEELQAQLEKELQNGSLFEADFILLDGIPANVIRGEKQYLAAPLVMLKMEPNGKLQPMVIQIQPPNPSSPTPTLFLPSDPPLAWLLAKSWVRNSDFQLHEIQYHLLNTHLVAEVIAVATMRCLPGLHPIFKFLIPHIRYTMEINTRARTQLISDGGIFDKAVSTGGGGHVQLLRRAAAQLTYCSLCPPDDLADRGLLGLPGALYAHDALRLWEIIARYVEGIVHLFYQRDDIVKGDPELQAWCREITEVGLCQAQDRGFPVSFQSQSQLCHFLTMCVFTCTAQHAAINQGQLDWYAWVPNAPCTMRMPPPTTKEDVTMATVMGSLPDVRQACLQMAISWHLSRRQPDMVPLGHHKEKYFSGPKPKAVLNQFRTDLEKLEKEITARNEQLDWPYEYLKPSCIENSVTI
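Hydroperoxide product was detected by ferrous iron/xylenol orange as the 573 to 405 nm absorbance ratio. Arachidonic acid at 40 uM (final) was turned over for 30 min at room temperature by 150 nM human 12hLO, pH 7.0 Hepes buffer, after 15 min compound preincubation.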
Nrf2 inh = Nrf2 qHTS screen for inhibitors; Potency, µM (doses to about 46 µM), without a hit: at the highest dose activity change, negative = inhibition, actives largely listed as inhibitors; A549 ARE-Fluc reporter, luciferase luminescence, 18-24 h; AID 504444, 2011; actives 2.1% (n = 360,000); further: potency means the concentration at half of the fitted maximal effect; on the % scale 0 is the no-effect control and ±100 the full control effect; nearly all actives have a fitted effect of over 60% in size
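Two sequential reads on A549 ARE_Fluc cells exposed to compound for 18-24 h: a CellTiter-Fluor fluorescence read for viability, then a luciferase luminescence read for Nrf2/ARE activity.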
Nrf2 activator = qHTS of Nrf2 Activators; AID 624171, 2012; Potency, µM (highest dose often 46.1 µM), inactives show at the highest dose activation, most hits filed as activators; actives 0.31% (n = 410,000); AREc32 ARE-luciferase reporter (MCF7-derived line), luminescence, 24 h; further: potency means the concentration at half of the fitted maximal effect; % of control where 0% means no effect; nearly all actives have a fitted effect of over 65% in size
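Nrf2 activation is followed as ARE-luciferase induction in the AREc32 line after one day of compound treatment; luminescence is read with Steady-Glo.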
IDH1 R132H inh = qHTS for Inhibitors of mutant isocitrate dehydrogenase 1 (IDH1): qHTS; IDH1-R132H enzyme, NADPH consumption, diaphorase/resazurin fluorescence; Isocitrate dehydrogenase [NADP] cytoplasmic (Homo sapiens), O75874; actives 0.093% (n = 390,000); Potency, µM (doses to about 76.6 µM), without a hit: at the highest dose activity change, negative = inhibition, actives largely listed as inhibitors; further: potency means the concentration at half of the fitted maximal effect; on the % scale 0 is the no-effect control and ±100 the full control effect; nearly all actives have a fitted effect of over 65% in size
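IDH1-R132H (0.5 ug/mL) preincubated 30 min with compound, then NADPH (0.016 mM) and alpha-KG (2 mM) added; 80 min at RT, pH 7.5. Remaining NADPH coupled via diaphorase/resazurin to fluorescence (540/590 nm); concentration-response curves normalized to no-enzyme control.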
LDHA inh = qHTS assay for inhibitors of human lactate dehydrogenase | L-lactate dehydrogenase A chain (Homo sapiens), P00338 | purified LDHA, NADH/diaphorase-resazurin fluorescence; stronger effect = lower value | activity change, % (values are at about 110 or 230 µM) | actives 0.15% (n = 480,000) | AID 1347041, 2019; in the data active means activity change below about -30%; inconclusive means mostly about -25% to -30%;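 further: plate controls were DMSO wells for no effect and wells without enzyme for full effect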
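Enzyme activity of human lactate dehydrogenase 5 (2 nM; 0.06 mM NADH, 0.2 mM pyruvate, 5 min, RT) is measured via a resazurin/diaphorase fluorescence readout of residual NADH.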
FLuc counter 3 = Nrf2 qHTS screen for inhibitors: Purified Fluc Biochemical Counterscreen for Hit Validation | Potency, µM (highest dose often 57.5 µM), without a hit: at the highest dose activity change, negative = inhibition, actives largely listed as inhibitors | actives 4% (n = 1,400) | purified firefly luciferase, luminescence inhibition | shares compounds with Nrf2 inh | AID 720522, 2013; further: potency means the concentration at half of the fitted maximal effect; on the % scale 0 is the no-effect control and ±100 the full control effect; nearly all actives have a fitted effect of over 65% in size
A549 tox-2 = Nrf2 qHTS screen for inhibitors: A549 ARE-Fluc Cytotoxicity Counterscreen for Hit Validation; A549 ARE-Fluc cells, cytotoxicity counterscreen; Potency, µM (doses to about 46.1 µM), inactives show top-dose activity change, negative = cytotoxicity, most hits filed as inhibitors; AID 720523, 2013; actives 2% (n = 1,400); shares compounds with Nrf2 inh;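 further: potency means the concentration at half of the fitted maximal effect; cells exposed to compounds for 18 to 24 hours; on the % scale 0 is the no-effect control and ±100 the full control effect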
ARE-Fluc inh = Nrf2 qHTS screen for inhibitors: Nrf2 A549 ARE-Fluc Confirmation Assay for Hit Validation | shares compounds with Nrf2 inh | A549 ARE-firefly luciferase reporter, luminescence | Potency, µM (doses to about 46.1 µM), without a hit: top-dose activity change, negative = inhibition, usual class: inhibitors | actives 74% (n = 1,400) | AID 720524, 2013; further: potency means the concentration at half of the fitted maximal effect; on the % scale 0 is the no-effect control and ±100 the full control effect; nearly all actives have a fitted effect of over 65% in size
* hit, by the source's call; ? = inconclusive; / = not tested or not shown; ! = a repeat was not active; [ ] = dose if it differs, or a comment. Unless noted, the call rests on the fitted dose curve; in most records, active means well fitted curve in the direction sought with a large enough effect; inconclusive means small, poorly fitted or top-dose-only effect, or another doubt; inactive means no such curve, though single readings can be large; an effect the other way counts as inactive or inconclusive.

SMILES	A549 tox-1	12-LOX inh	Nrf2 inh	Nrf2 activator	IDH1 R132H inh	LDHA inh	FLuc counter 3	A549 tox-2	ARE-Fluc inh
CC12CCC(O)CC1CCC1C2CCC2(C)C(C3=CC(=O)OC3)CCC12O (stereo not given)	?	8%	0.41µM*	-1%	-1%	-3	1%	?	0.26µM*
C[C@H]1CCC/C=C/C2C[C@H](O)CC2[C@H](O)/C=C/C(=O)O1 (stereo not given in full)	?	/	0.15µM*	4%	4%	-8	0%	?	/
C[C@H]1CCC[C@@H](O)CCC/C=C/c2cc(O)cc(O)c2C(=O)O1	-8%	13%	?	0%	-3%	-1	/	/	/
NC(=O)c1cn(C2OC(CO)C(O)C2O)c2ncnc(N)c12 (stereo not given)	?	18µM*!	0.46µM*	-2%	0%	-7	2%	?	0.82µM*
O=S1(=O)C[C@@H]2NCCN(c3ccnc(N4CCCNCC4)n3)[C@@H]2C1	/	6%	/	/	/	/	/	/	/
COC(=O)C1=C(c2ccc(-c3ccccc3)c(F)c2)C[C@@H]2CC[C@H]1N2C(=O)N1CCCCC1	-21%	?	?	4%	6%	1	/	/	/
C[C@@H]1O[C@@H](O[C@H]2CC[C@]3(C=O)C4CC[C@]5(C)[C@@H](C6=CC(=O)OC6)CC[C@]5(O)[C@@H]4CC[C@]3(O)C2)[C@H](O)[C@H](O)[C@H]1O (stereo not given in full)	/	3%	/	/	/	/	/	/	/
O=C(Nc1ccc(F)cc1F)c1cccn(Cc2ccccc2)c1=O	-11%	?	?	3%	-6%	-5	/	/	/
Cc1cc2ccccc2n1-c1ccc(C(=O)N2CCC(C(=O)NCc3ccc(Cl)cc3)CC2)s1	-15%	-14%	7.3µM*	0%	8%	5	-1%	-20%	8.2µM*
C[n+]1c2cc(N)ccc2cc2ccc(N)cc21	?	?	1.5µM*	-2%	5%	-2	-13%	86%	1.6µM*
CCn1nccc1C(=O)N1CCC2(CC1)c1nccn1-c1ccccc1CN2C	/	58%	/	/	/	/	/	/	/
CC1(C)C(C(=O)N2CCC3(CC2)Nc2ccccc2NC3=O)C1(C)C	/	7%	/	/	/	/	/	/	/
CC1(O)CCC2C3CCC4=CC(=O)CCC4=C3C=CC21C (stereo not given)	-3%	-11%	?	0%	-10%	12	/	/	/
C[C@H]1[C@@H](OS(=O)(=O)O)C[C@@H]2C[C@H]([C@@H](O)c3cc(=O)[nH]c(=O)[nH]3)NC3=NC[C@H]1N32	-29%	/	0.65µM*	-3%	10%	1	2%	/	0.23µM*
Cc1ccc(F)cc1NC(=O)c1ccc(Cn2nc(N3CCN(c4ccccc4)CC3)ccc2=O)o1	-5%	-15%	7.3µM*	0%	-9%	-4	-14%	-17%	12µM*
COC(=O)C1=C(c2cccc(OCc3ccccc3)c2)C[C@@H]2CC[C@H]1N2C(=O)NCc1cc(C)oc1C(F)(F)F	-11%	1%	?	3%	3%	-1	3%	-17%	?
CCN1CC=C(c2c[nH]c3ccccc23)CC1	?	31%	1.3µM*	0%	10%	-5	-28%	?	0.033µM*
Cc1ccc(N2C(=O)NC(=O)/C(=C\C=C\c3ccco3)C2=O)cc1	0%	-23%	3%	?	-8%	-7	/	/	/
Cc1cc(S(=O)(=O)NC(C)C)ccc1OCC(=O)N1CCN(Cc2ccc3c(c2)OCO3)CC1	-29%	-4%	9.2µM*	3%	2%	-3	-2%	-3%	-24%
C[C@@H]1O[C@@H](O[C@H]2C[C@@H](O)[C@]3(CO)C4C(CC[C@]3(O)C2)[C@@]2(O)CC[C@H](C3=CC(=O)OC3)[C@@]2(C)C[C@H]4O)[C@H](O)[C@H](O)[C@H]1O (stereo not given in full)	/	0%	/	/	/	/	/	/	/
O=C(O)c1ccc([N+](=O)[O-])c([N+](=O)[O-])c1	-12%	?	-13%	?	0%	12	/	/	/
O=C(c1ccoc1)N1[C@H]2CC[C@@H]1c1cnc(-c3ccccc3)nc1C2	/	-6%	/	/	/	/	/	/	/
COC(=O)C1=C(c2ccc(F)cc2OCc2ccccc2)C[C@@H]2CC[C@H]1N2C(=O)NCc1ccccc1Br	-4%	5%	?	3%	-12%	-1	/	/	/
COC(=O)C1=C(c2ccc(F)cc2OCc2ccccc2)C[C@@H]2CC[C@H]1N2C(=O)NCc1ccc(F)cc1	-15%	-2%	?	0%	5%	2	/	/	/
COC1C(O)C(C)OC(OC2CCC3(C)C(CCC4C3C(O)CC3(C)C(C5=CC(=O)OC5)CCC43O)C2)C1O (stereo not given)	?	4%	0.15µM*	-2%	1%	-2	1%	?	0.12µM*
C[C@H]1O[C@@H](O[C@H]2[C@@H](O)C[C@H](O[C@H]3[C@@H](O)C[C@H](O[C@H]4CC[C@]5(C)C6CC[C@]7(C)[C@@H](C8=CC(=O)OC8)CC[C@]7(O)C6CC[C@@H]5C4)O[C@@H]3C)O[C@@H]2C)C[C@H](O)[C@@H]1O (stereo not given in full)	/	9%	/	/	/	/	/	/	/
